Experimental findings from the supplement of paper PMC13380429 are described below.

The subject of assay [1] is Vero E6 infected with SARS-CoV-2. Briefly: morphology score (similarity to uninfected cells); higher = more like uninfected cells. Conditions: 24 h.
For assay [2] the test system is unchanged. Kind of assay: SARS-CoV-2 infection rate relative to infected DMSO; higher = more infection, active = 60 or less. Conditions: 24 h.

In assay [1], `CC12CC3CC(C)(C1)CC(N)(C3)C2` [memantine] (10 µM) showed a morphology score of 0.0122. In addition, in assay [2], the SARS-CoV-2 infection rate was 110% (inactive).

Compound `CC1CCc2cc(F)cc3c(=O)c(C(=O)O)cn1c23` (stereo not given) [flumequine] (10 µM) yielded a morphology score in assay [1] of -0.154. In assay [2], the SARS-CoV-2 infection rate was 116% (inactive).

`CC(C)(C)n1nc(-c2cccc3ccccc23)c2c(N)ncnc21` [1-naphthyl-PP1] (0.833333 µM) gave a morphology score in assay [1] of 0.129. For the same compound, the SARS-CoV-2 infection rate in assay [2] was 96.5% (inactive).

Take `CN1[C@@H]2CC[C@H]1C[C@@H](OC(c1ccc(F)cc1)c1ccc(F)cc1)C2` [3-alpha-bis-(4-fluorophenyl)-methoxytropane] (10 µM): the morphology score in assay [1] came to 0.266. Further, the SARS-CoV-2 infection rate in assay [2] is 73% (inactive).

In turn, `COc1cc2c(c(OC)c1OC)-c1ccc(OC)c(=O)cc1[C@@H](NC(C)=O)CC2` [colchicine] (10 µM) registered a morphology score in assay [1] of -0.0542. The SARS-CoV-2 infection rate in assay [2] was 96% (inactive).

In assay [1], `CNC(=O)c1ccccc1Nc1cc(Nc2ccc(N3CCOCC3)cc2OC)ncc1C(F)(F)F` (10 µM) had a morphology score of -0.0543. For the same compound, the SARS-CoV-2 infection rate in assay [2] is 111% (inactive).

`CC(C)C[C@@H](N)C1(c2ccc(Cl)cc2)CCC1` (10 µM) gave a morphology score in assay [1] of -0.0886. Also, in assay [2], the SARS-CoV-2 infection rate is 116% (inactive).

Turning to `NS(=O)(=O)c1cc2c(cc1Cl)NC(C(Cl)Cl)NS2(=O)=O` (stereo not given) [trichlormethiazide] (10 µM), the morphology score in assay [1] was found to be 0.0616. Besides, in assay [2], the SARS-CoV-2 infection rate is 100% (inactive).

On to `CC1=C(CC(=O)O)c2cc(F)ccc2/C1=C\c1ccc(S(C)(=O)=O)cc1` [exisulind] (10 µM), for which, in assay [1], the morphology score came out at 0.0955. Moreover, in assay [2], the SARS-CoV-2 infection rate is 109% (inactive).

In turn, `c1ccc(N2CCN(CCCOc3ccc4c(c3)OCO4)CC2)cc1` (10 µM) gave a morphology score in assay [1] of 0.0822. Also, the SARS-CoV-2 infection rate in assay [2] is 101% (inactive).

As to `CNNCc1ccc(C(=O)NC(C)C)cc1` [procarbazine] (10 µM), in assay [1], the morphology score was 0.133. Also, the SARS-CoV-2 infection rate in assay [2] is 106% (inactive).

Consider `N#CCCCSC(=N)N` [kevetrin] (10 µM), for which the morphology score in assay [1] is 0.195. Moreover, the SARS-CoV-2 infection rate in assay [2] is 92% (inactive).

`CC(C)(C)NC(=O)[C@@H](c1cccnc1)N(C(=O)c1ccco1)c1ccc(C(C)(C)C)cc1` (10 µM) registered a morphology score in assay [1] of 0.333. In addition, the SARS-CoV-2 infection rate in assay [2] was 83% (inactive).

Take `CN(NC(=O)CC(=O)NN(C)C(=S)c1ccccc1)C(=S)c1ccccc1` [elesclomol] (10 µM): the morphology score in assay [1] came to 0.879. The SARS-CoV-2 infection rate in assay [2] is 19.5% (active).

`CCCOc1ccc2c(c1)CC[C@@H]1[C@@H]2CC[C@]2(C)[C@@H](OC)CC[C@@H]12` [promestriene] (10 µM): in assay [1], the morphology score was found to be 0.169. In addition, the SARS-CoV-2 infection rate in assay [2] was 99.5% (inactive).

In assay [1], `O=C(OCC(O)CO)c1ccccc1Nc1ccnc2c(C(F)(F)F)cccc12` (stereo not given) [floctafenine] (10 µM) returned a morphology score of -0.157. For the same compound, in assay [2], the SARS-CoV-2 infection rate is 106% (inactive).

Take `CC(C)(C)c1[nH]cnc1/C=c1\[nH]c(=O)/c(=C/c2ccccc2)[nH]c1=O` [plinabulin] (0.833333 µM): in assay [1], the morphology score is -0.0585. In addition, in assay [2], the SARS-CoV-2 infection rate is 112% (inactive).

On to `COc1ccc(/C=C2\CCCN=C2c2cccnc2)c(OC)c1` (10 µM), for which the morphology score in assay [1] was 0.517. Also, in assay [2], the SARS-CoV-2 infection rate is 87% (inactive).

In assay [1], `CCCC(CCC)C(=O)NCC(N)=O` [valrocemide] (10 µM) returned a morphology score of 0.062. For the same compound, the SARS-CoV-2 infection rate in assay [2] was 108% (inactive).

Regarding `O=C(NCc1ccc(OC(F)(F)F)cc1)C1c2ccccc2C(=O)N1C1CCOCC1` (stereo not given) (10 µM), in assay [1], the morphology score was -0.0695. In assay [2], the SARS-CoV-2 infection rate was 105% (inactive).

`N#C/C(=C1/SCC(c2ccccc2Cl)S1)n1ccnc1` (stereo not given) [lanoconazole] (10 µM) gave a morphology score in assay [1] of 0.0956. Moreover, the SARS-CoV-2 infection rate in assay [2] was 99.5% (inactive).

In assay [1], `CN1C[C@@H]2CN(c3ccc(-c4ccccc4)nn3)C[C@@H]2C1` (10 µM) displayed a morphology score of 0.149. Further, the SARS-CoV-2 infection rate in assay [2] is 91% (inactive).

`Cc1cc(CN)cc(C)c1NC(=O)c1ccc(-c2cc(Cl)ccc2Cl)o1` (10 µM) came in with a morphology score in assay [1] of 0.717. Further, in assay [2], the SARS-CoV-2 infection rate was 7.5% (active).

In turn, `CCOC(=O)NNc1nncc2ccccc12` [todralazine] (10 µM) returned a morphology score in assay [1] of 0.0897. For the same compound, in assay [2], the SARS-CoV-2 infection rate was 106% (inactive).

In assay [1], `Nc1ccc(S(=O)(=O)Nc2ccnn2-c2ccccc2)cc1` [sulfaphenazole] (10 µM) returned a morphology score of 0.178. The SARS-CoV-2 infection rate in assay [2] was 99.5% (inactive).

For `COc1cc(NS(=O)(=O)c2ccc(N)cc2)nc(OC)n1` [sulphadimethoxine] (10 µM), the morphology score in assay [1] was -0.00223. Also, the SARS-CoV-2 infection rate in assay [2] was 103% (inactive).

`Cc1cc(Nc2cc(C)c(C#N)c(N[C@@H](C)CCCC(C)(C)O)n2)n[nH]1` (10 µM): in assay [1], the morphology score was -0.0857. For the same compound, the SARS-CoV-2 infection rate in assay [2] was 113% (inactive).

As for `NC(=O)c1[nH]cnc1O` (10 µM), the morphology score in assay [1] was -0.0334. Also, the SARS-CoV-2 infection rate in assay [2] was 107% (inactive).

In turn, `CCCN(CC1CC1)c1nc(C)nc(Nc2c(Cl)cc(Cl)cc2Cl)c1Cl` (10 µM) registered a morphology score in assay [1] of 0.143. The SARS-CoV-2 infection rate in assay [2] is 102% (inactive).

`O=C(c1ccc(/C=C/c2n[nH]c3ccccc23)cc1)N1CCNCC1` (10 µM) returned a morphology score in assay [1] of 0.964. Further, the SARS-CoV-2 infection rate in assay [2] was 94.5% (inactive).
